Screening data: PubChem, National Center for Advancing Translational Sciences (NCATS)
DT40 TDP1 no CPT – qHTS for Inhibitors of human tyrosyl-DNA phosphodiesterase 1 (TDP1): qHTS in cells in absence of CPT; DT40 Tdp1-/- hTDP1 cells, no CPT, ATP luminescence, 48 h; Potency, µM (series often up to 46.2 µM), for the others: at the highest dose activity change, negative = growth inhibition, most hits filed as inhibitors; hit rate 15% among 420,000; AID 686978, 2013; also: nearly all actives have a fitted effect of over 55% in size
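Chicken DT40 Tdp1-/- cells stably complemented with human TDP1 were seeded at 400 cells/well with DMSO in place of 20 nM camptothecin. After compound pinning, cells grew at least 48 hr at 37 °C; viability read by CellTiter-Glo luminescence.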
TDP1 cell CPT – growth inhibition of DT40 Tdp1-/-;hTDP1 cells with camptothecin (screen for TDP1 inhibitors). chicken DT40 Tdp1-/-;hTDP1 cells + 20 nM CPT, ATP luminescence, 48 h. Potency, µM (top dose mostly 46.2 µM), inactives show at the highest dose activity change, negative = growth inhibition, most hits filed as inhibitors. hit rate 12% among 420,000. AID 686979; also: nearly all actives have a fitted effect of over 55% in size
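Cell growth measured by CellTiter-Glo luminescence after a minimum 48 h, 37 C compound exposure with 20 nM CPT in Tdp1-knockout DT40 cells stably expressing hTDP1, seeded 400/well; qHTS titration format.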
HT1080NT lethal – kills 2HG-producing HT-1080-NT fibrosarcoma cells | AID 686970 | Potency, µM (top dose mostly 46.1 µM), for the others: at the highest dose activity, negative = less viability, most hits filed as cytotoxic | HT-1080-NT fibrosarcoma viability, CellTiter-Glo ATP luminescence, 48 h | hit rate 1.6% among 360,000;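 also: NT is the 2HG producing partner of a matched IDH1 knockdown line; 0% = DMSO-treated cells and -100% = media-only wells without cells; nearly all actives have a fitted effect of over 55% in size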
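Viability of the 2HG-overproducing fibrosarcoma line after 48 hours of compound exposure at 37 degrees C was determined by luminescence with CellTiter-Glo, and concentration-effect curves were then fitted and categorized.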
KB-3-1 cytotox – kills parental KB-3-1 adenocarcinoma cells | Potency, µM (highest dose often 46.1 µM), usual class: cytotoxic | hit rate 1.4% among 400,000 | AID 1347075 | KB-3-1 viability, CellTiter-Glo ATP luminescence, 72 h; also: nearly all actives have a fitted effect of over 60% in size
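72 h, 37 °C compound treatment of KB-3-1 parental cells; CellTiter-Glo added, 10 min, luminescence read. Data corrected against DMSO-only plates and normalized before curve fitting.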
KB-V1 MDR tox – kills drug-selected multidrug resistant KB-V1 cells; KB-V1 MDR cells viability, CellTiter-Glo, 72 h; Potency, µM (highest dose often 46.1 µM), usual class: cytotoxic; hit rate 3.4% among 400,000; AID 1347076; also: nearly all actives have a fitted effect of over 60% in size
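KB-V1 cells (P-gp-expressing MDR subline of KB-3-1) in phenol-red-free DMEM with 10% FBS were exposed to library compounds over a concentration series for 72 h at 37 degrees C. Viability read by CellTiter-Glo luminescence; concentration-effect curves fitted after normalization.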
HT1080 IDH1KD tx – HT-1080 IDH1 knockdown cell toxicity (counter line). HT-1080 IDH1 knockdown viability, ATP luminescence, 48 h. Potency, µM (highest dose often 46.1 µM), inactives show at the highest dose activity, negative = toxicity, hits mostly cytotoxic. hit rate 2% among 360,000;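 also: 0% = DMSO wells and -100% = cell-free medium wells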
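IDH1KD HT-1080 cells, 750/well, RPMI + 5% FBS; compound pinned after 2 h settling; 48 h, 37 °C; CellTiter-Glo luminescence; % activity normalised to DMSO and no-cell wells; curves fitted, classed by r2 and efficacy.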
The depositor's hits bear a star; i = inactive; ? = inconclusive; / = not tested or not shown; [ ] = another dose, or the depositor's remark. Hits are enriched below; roughly 19% of the tested compounds scored in any of these assays. Calls follow the shape of the dose curve; as a rule, active = well fitted curve in the direction sought with a large enough effect; inconclusive = small, poorly fitted or top-dose-only effect, or another doubt; inactive = no such curve, though single readings can be large; an effect the other way counts as inactive or inconclusive. Unless noted, % is scaled to controls: 0 for no effect and ±100 for the full control effect; potency is read from the fitted curve at half-maximal effect.

SMILES | DT40 TDP1 no CPT | TDP1 cell CPT | HT1080NT lethal | KB-3-1 cytotox | KB-V1 MDR tox | HT1080 IDH1KD tx
COc1cc(-c2nnc(SCC(=O)Oc3ccc(C)cc3C)o2)cc(OC)c1OC | 1% | 1% | / | i | i | /
CN(C(=O)c1ccncc1)C1CCCCC1 | -8% | 0% | 8% | i | i | 8%
CCC(C)Oc1cccc(C(=O)Nc2ccccc2N2CCOCC2)c1 (configuration not stated) | 18µM* | ? | 1% | i | i | 0%
COc1ccc(CN2CCC(C(=O)c3cccc(Cl)c3)CC2)cc1 | 3% | -3% | 6% | i | i | 14%
Cc1ccc(SC(C)C(=O)Nc2ccccc2-c2ccccc2)cc1 (configuration not stated) | ? | -5% | -1% | i | 21µM* | -7%
O=C(CN1C(=O)NC2(CCCC2)C1=O)NNC(=O)c1ccc(Cl)cc1 | -5% | -4% | 0% | i | ? | 9%
O=C(CCC1CCCCC1=O)c1ccccc1 (configuration not stated) | -1% | -3% | 8% | i | i | 15%
COc1ccccc1NC(=O)N1CCN(c2nnc(C)c3c(C)n(-c4ccc(Cl)cc4)nc23)CC1 | -7% | 1% | / | i | i | /
O=c1[nH]c(=O)c2nc3c4ccccc4c4ccccc4c3nc2[nH]1 | 5.2µM* | 8.2µM* | -5% | i | i | -9%
COc1ccc(CN2CCN(C(=O)c3cccs3)CC2)cc1 | -19% | -7% | -4% | i | 21µM* | -1%
CCCn1c(SCC(=O)N2c3ccccc3CC2C)nnc1-c1ccco1 (configuration not stated) | ? | 21µM* | 0% | i | i | 0%
Cc1ccccc1-c1nnc2c3ccccc3c(C)nn12 | ? | 2% | 9% | ? | 7.3µM* | 6%
CCOC(=O)C(=CNc1nc(-c2ccccc2)c(C(=O)Nc2ccc(-c3ccccc3)cc2)s1)C(=O)OCC | ? | 16µM* | 14% | i | i | 24%
NS(=O)(=O)c1cc(C(=O)OCC(=O)Nc2ccc(N3CCCCC3)cc2)ccc1Cl | 19% | -26% | -4% | i | i | 9%
O=C(NCCCN1CCCC1=O)c1cc(-c2ccc(F)cc2)nc2ccccc12 | 26µM* | ? | -5% | i | ? | -4%
C=CCn1c(SCc2ccc(Cl)cc2)nc2cc(C(=O)N3CCC(C(N)=O)CC3)ccc2c1=O | ? | ? | -5% | ? | 26µM* | 3%
Cc1cccc(CS(=O)(=O)c2cn(CC(=O)N3CCOCC3)c3ccccc23)c1 | -15% | -2% | -3% | i | i | 0%
CCN(C(=O)Cn1cnc2onc(-c3ccc(F)cc3)c2c1=O)c1cc(C)ccc1C | 21µM* | 13µM* | / | i | i | /
COc1cccc(NC(=O)/C=C/c2ccc(S(=O)(=O)N3CCOCC3)cc2)c1 | ? | 18µM* | 2% | i | i | -2%
CCCOc1ccc(-c2cn3ccccc3n2)cc1[N+](=O)[O-] | 15µM* | ? | -7% | i | i | -13%
O=C(c1ccc2c(c1)OCO2)C1CCCN(C2CCN(CCc3ccccc3)CC2)C1 (configuration not stated) | 21µM* | 18µM* | 10µM* | i | i | 23µM*
CCCCn1c(N)c(N(CCC(C)C)C(=O)COC(=O)/C=C/c2ccc(F)cc2)c(=O)[nH]c1=O | ? | ? | -4% | ? | i | -3%
Cc1c(Cl)cccc1NC(=S)NCCc1ccccn1 | -5% | 8% | 19% | i | ? | 11%
Cc1ccc(CNC(=O)c2cc(-c3ccc(C)cc3)nc3n[nH]c(-c4cccc([N+](=O)[O-])c4)c23)cc1 | ? | 12µM* | / | i | i | /
O=C(c1ccccc1NS(=O)(=O)c1cccc([N+](=O)[O-])c1)N1CCOCC1 | 1% | -1% | 5% | i | i | 12%
SMILES | DT40 TDP1 no CPT | TDP1 cell CPT | HT1080NT lethal | KB-3-1 cytotox | KB-V1 MDR tox | HT1080 IDH1KD tx
CCCN(C(=O)COc1cc(=O)n(CC)c2ccccc12)c1ccc(C(C)C)cc1 | 10µM* | 16µM* | / | ? | 13µM* | /
CCCCC[C@@H]1[C@@H]2C(=C(OCC)C[C@@H]3C(=O)N(c4ccccc4)C(=O)[C@H]23)[C@H](c2ccccc2)N1S(=O)(=O)c1ccc(C)cc1 | -29% | -18% | 18% | i | i | 18%
CCc1ccc(/C=C/C(=O)c2ccc(N3CCOCC3)cc2)cc1 | ? | ? | -23% | ? | i | ?
COc1ccccc1NS(=O)(=O)c1cc(NC(=O)CCC(=O)c2cccs2)ccc1Cl | ? | ? | -12% | i | i | -19%
O=C(CSc1ccc2nnc(-c3cccnc3)n2n1)Nc1ccccc1F | -23% | -23% | 4% | i | i | 2%
Cc1ccc(NC2=CC(=O)CC(c3ccccc3)C2)cc1 (configuration not stated) | 3.7µM* | 2.9µM* | 2.9µM* | ? | ? | 2.9µM*
CCOC(=O)c1c(C)oc2nc(C)nc(NCCc3ccc(Cl)cc3)c12 | 13µM* | ? | / | i | i | /
COC(=O)c1cc(C(=O)c2cc(F)ccc2O)cn2c(=O)c3c(C)c(C)sc3nc12 | -24% | 4.1µM* | -1% | i | i | 0%
O=C1C2C3c4ccccc4C(c4ccccc43)C2C(=O)N1c1cccnc1 (configuration not stated) | 0% | 0% | 13% | i | ? | 29%
Cc1cc(C)n(CCc2nc(-c3cc4ccccc4o3)cs2)n1 | 18µM* | 18µM* | 2% | i | 16µM* | 6%
CN(/N=C/c1ccc(O)cc1O)c1ncc(C(F)(F)F)cc1Cl | ? | ? | -12% | i | i | -25%
CCc1c(C)sc(NC(=O)c2cc(-c3ccc(OC)cc3)on2)c1C#N | -3% | 0% | / | i | ? | /
O=Cc1c(-[n+]2ccccc2)nc([O-])n1-c1ccccc1 | 18µM* | ? | 17% | ? | ? | 8%
O=C(NCC1CCCO1)C(c1ccc(F)cc1)N(Cc1ccc2c(c1)OCO2)C(=O)c1ccc(CN2CCOCC2)o1 (configuration not stated) | -13% | 7% | 0% | i | i | 7%
CC(Sc1nccn1C)C(=O)Nc1ccccc1C#N (configuration not stated) | / | / | / | i | i | /
